The panel holds about 83,000 compounds, 20% with a hit somewhere; the sample as a whole holds those more often.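 Single-dose data. Exposure time 48 hours. Values below 10 considered active.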 A number with no mark means an inactive call. The source made the active and inactive calls.
Experiments:
Test in all cases: NCI-60 one-dose screen, 48 h (100 = growth as untreated, 0 = no growth, -100 = all killed)
Conditions in all cases: 10 µM
[1] = test system: NCI-H23 lung
[2] = test system: NCI-H226 lung
[3] = test system: NCI-H322M lung
[4] = test system: HOP-62 NSCLC
[5] = test system: NCI-H460 lung
[6] = test system: HOP-92 NSCLC
[7] = test system: NCI-H522 lung
[8] = test system: A549/ATCC NSCLC
[9] = test system: 786-0 renal
[10] = test system: COLO 205 colon

SMILES	growth [1]	growth [2]	growth [3]	growth [4]	growth [5]	growth [6]	growth [7]	growth [8]	growth [9]	growth [10]
O=C1Nc2ccc(Cl)cc2/C1=C/c1cccc(OCc2ccccn2)c1	15.4%	-21.3% (active)	40.1%	52.1%	-16.2% (active)	-6.11% (active)	-75.5% (active)	40.1%	-14.4% (active)	-45.9% (active)
Cc1nc(Nc2nc(C)c3ccc(OCCN4CCOCC4)cc3n2)[nH]c(=O)c1C	-66.6% (active)	-47.2% (active)	-10.8% (active)	-34.5% (active)	2.14% (active)	3.9% (active)	-52.3% (active)	6.61% (active)	-25.1% (active)	0.287% (active)
CCC(C)S(=O)(=O)c1oc(-c2ccc(C)cc2)nc1S(=O)(=O)c1ccccc1 (stereo not given)	-86.8% (active)	-10.3% (active)	65.1%	28.7%	-13.9% (active)	-74.6% (active)	-98.7% (active)	35.9%	-48.8% (active)	-85.5% (active)
OCCNc1oc(-c2ccccc2)nc1[P+](c1ccccc1)(c1ccccc1)c1ccccc1	8.3% (active)	1.88% (active)	55.3%	24.2%	5.2% (active)	-22.6% (active)	2.33% (active)	45.8%	21.2%	-52.8% (active)
COc1ccc(-c2ccc(SCC(=O)Nc3ccc(C#N)cc3)nn2)cc1	79.7%	66.9%	88.4%	64.8%	96.4%	86.9%	87.3%	96.3%	86.4%	127%
Cc1ccc(-c2nc(Nc3ccc(C)c(S(N)(=O)=O)c3)c3ccccc3n2)cc1	79%	84.1%	79.7%	96.3%	11.9%	104%	112%	43.4%	33.7%	90.5%
O=C(NC(=S)N1CCN(c2ncnc3c2cnn3-c2ccccc2)CC1)c1ccc(Cl)cc1	55.5%	52.3%	66.8%	-2.01% (active)	53.3%	14.7%	38%	54.3%	27.8%	77.4%
COc1ccc2ncc(C#Cc3cncc(C(=O)Nc4ccc(CN5CCN(C)CC5)c(C(F)(F)F)c4)c3)n2n1	-80.9% (active)	-68.4% (active)	-98% (active)	-61% (active)	-75.3% (active)	-72% (active)	-65.5% (active)	-51.7% (active)	-55.7% (active)	-63.8% (active)
Nc1n[nH]c2cccc(C#Cc3cccc(NC(=O)Nc4cc(C(F)(F)F)cc(C(F)(F)F)c4)c3)c12	-88.4% (active)	-52.6% (active)	-22.4% (active)	-55.3% (active)	-56.8% (active)	-71.5% (active)	-58.4% (active)	-35.3% (active)	-20.3% (active)	-77.5% (active)
CC1(c2ccccc2)NC(=O)N(CC(=O)Nc2ccc(C(=O)/C=C/c3ccc(Br)cc3)cc2)C1=O (stereo not given)	64.4%	43.4%	78.1%	61.9%	59.5%	25.1%	64.3%	38.9%	12.8%	64.1%
COc1ccc2cc([C@H](C)C(=O)NCc3ccccc3)ccc2c1	33.6%	59.5%	49.7%	41.8%	17.7%	104%	-5.33% (active)	59.7%	59.7%	0.915% (active)
N#Cc1c(Cl)nc(SCc2ccc(F)cc2)nc1-c1ccc(F)cc1	95.7%	71.3%	92.2%	101%	103%	74.8%	74.6%		95.4%	120%
Cc1cc2c(c(O)c1Br)-c1ncoc1C(=O)[C@]1(C)CC[C@H](C(C)C)[C@H]21	36.8%	38.5%	65.7%	38%	18.4%	35.4%	-20.6% (active)		66.5%	-15.9% (active)
O=C(CSc1nnc(-c2c[nH]c3ccccc23)n1-c1ccccc1)Nc1ccc(C(=O)/C=C/c2ccc(Br)cc2)cc1	81.3%	72.5%	92.1%	89.4%	104%	89.4%	76.3%		94.8%	108%
O=C(/C=C/Nc1ccccc1)c1ccc2c(c1)Nc1ccccc1S2	70%	43.5%	75.7%	53.5%	62.5%	98.7%	61.4%		87.2%	100%
COc1ccc(Nc2nc(N)n(Cc3cccc(Br)c3)n2)cc1	0.552% (active)	10%	27.7%	35.1%	-17.6% (active)	-36.9% (active)	-20.9% (active)		-9.25% (active)	-46.6% (active)
O=C(COc1ccc(NC(=O)Nc2ccc(Cl)cc2)cc1)N=Nc1c(O)[nH]c2ccc([N+](=O)[O-])cc12	21.4%	22.4%	53.3%	35.7%	17.5%	-36.2% (active)	8.06% (active)		53.6%	23%
O=C(c1ccc(O)cc1)C1[C@H](c2ccc(Br)cc2)[C@@H](c2ccccc2)NC12C(=O)Nc1ccccc12 (stereo not given in full)	7.68% (active)	43.5%	51.6%	39.4%	2.57% (active)	8.1% (active)	32.4%		16.3%	-46.4% (active)
Cc1ccc(-c2nc(Nc3ccc(S(N)(=O)=O)cc3)c3ccccc3n2)cc1	71.2%	73.5%	53.2%	66.7%	22.4%	36.4%	77.3%		14.2%	82.9%
Cc1ccc(-c2ccc(SCC(=O)Nc3ccc(Cl)c(C(F)(F)F)c3)nn2)cc1	30%	65.6%	90.1%	30%	13.8%	72.7%	-1.27% (active)		35.1%	-11% (active)
CN(CCF)c1ccc(/C=C/C(=O)c2ccc(N)cc2O)cc1	93.2%	93.8%	78.8%	106%	71.9%	94%		68.8%	90.5%	111%
CCN1CCN(Cc2ccc(C(=O)Nc3cccc(-c4cn(-c5ccc6oc(=O)ccc6c5)nn4)c3)cc2C(F)(F)F)CC1	-100% (active)	-82.1% (active)	-100% (active)	-99.5% (active)	-100% (active)	-18% (active)	-100% (active)		-100% (active)	48.1%
N#Cc1ccc(-c2nn(-c3ccc(C(=O)O)cc3)cc2CNc2cc(Cl)cc(C(F)(F)F)c2)cc1	-12.8% (active)	4.02% (active)	36.4%	6.03% (active)	6.19% (active)	-26.6% (active)	19.5%		11.5%	55.7%
O=C(Nc1ccccc1)Nc1nc2ccccc2s1	78.5%	72.1%	84.4%	77.2%	95.3%	77.8%	72.3%		102%	50.8%
COc1ccc([C@H]2C(C(=O)c3ccc(Cl)cc3)C3(N[C@@H]2c2ccccc2)C(=O)Nc2ccc(Cl)cc23)cc1 (stereo not given in full)	-56.2% (active)	-56.4% (active)	20%	-57.2% (active)	-11.7% (active)	-26.7% (active)	-1.74% (active)		-12% (active)	-89.5% (active)
CC(=O)Nc1ccc(-c2cn(-c3cccc(C(=O)Nc4cc(C(F)(F)F)cc(C(F)(F)F)c4)c3)nn2)cn1	-68.6% (active)	-68% (active)	-15.6% (active)	-61.1% (active)	-71.6% (active)	-52% (active)	-11.2% (active)	-26.1% (active)	-42.8% (active)	-62.2% (active)
COc1ccccc1C(=O)NNC(=O)CSc1nc2c(c(=O)[nH]1)CCCC2	91.4%	83.6%	103%	93.5%	111%	86.2%	104%		115%	113%

From PubChem BioAssay (NCI)
